Reference: PubChem BioAssay AID1159580 (chemical genetic matrix, 2015)
Hit rate of the full screen: of about 5,500 compounds, about 2,000 (36%) were called active. Roughly 18% stayed inconclusive and do not appear here. Rule as the data show it: active = normalized growth mostly below about 0.91 (no sharp cut-off); inconclusive = no clear call, values can overlap the other calls; inactive = mostly above about 0.92. Some of the results follow.

Assay: chemical genetic growth profiling, strain panel (AID 1159580);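 also: tested at 20 µM; growth read once vehicle control cultures reached saturation at 30 °C; 1 = growth at the plate median or of vehicle wells; lower values mean less growth of the strain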
Details: growth OD

Measured: normalized growth

CCC(=O)OC1[C@@H]2CC3=C4CC(=O)O[C@@H](c5ccoc5)[C@]4(C)CCC3[C@@](C)(C2=O)[C@@H](CC(=O)OC)C1(C)C (stereo partly specified)
inactive: S. cerevisiae deletion strains, locus YJR066W, strain TOR1, hits give low values 0.936 | S. cerevisiae deletion strains, locus YKL009W, strain mrt4, hits give low values 1 | S. cerevisiae deletion strains, locus YKL068W, hits give low values 1.01 | S. cerevisiae deletion strains, locus YKL085W, strain MDH1 (second series), hits give low values 1 | S. cerevisiae deletion strains, locus YKL085W, strain MDH1, hits give low values 1 | S. cerevisiae deletion strains, locus YKL160W, strain elf1, hits give low values 1.01 | S. cerevisiae deletion strains, locus YKL190W, strain CNB1, hits give low values 0.999 | S. cerevisiae deletion strains, locus YKR001C, strain vps1, hits give low values 1.02 | S. cerevisiae deletion strains, locus YKR026C, strain gcn3, hits give low values 0.991 | S. cerevisiae deletion strains, locus YKR091W, strain srl3, hits give low values 0.984 | S. cerevisiae deletion strains, locus YLL001W, strain dnm1, hits give low values 1 | S. cerevisiae deletion strains, locus YLL026W, hits give low values 0.988 | S. cerevisiae deletion strains, locus YLL041C, strain sdh2, hits give low values 0.992 | S. cerevisiae deletion strains, locus YLR027C, strain aat2, hits give low values 0.992 | S. cerevisiae deletion strains, locus YLR039C, strain RIC1, hits give low values 0.884 | S. cerevisiae deletion strains, locus YLR058C, strain SHM2, hits give low values 1 | S. cerevisiae deletion strains, locus YLR102C, strain apc9, hits give low values 1.02 | S. cerevisiae deletion strains, locus YLR113W, strain HOG1, hits give low values 1.01 | S. cerevisiae deletion strains, locus YLR221C, strain rsa3, hits give low values 0.985 | S. cerevisiae deletion strains, locus YLR258W, strain gsy2, hits give low values 1.01 | S. cerevisiae deletion strains, locus YLR262C, strain YPT6 (second series), hits give low values 0.908 | S. cerevisiae deletion strains, locus YLR262C, strain YPT6, hits give low values 0.782 | S. cerevisiae deletion strains, locus YLR268W, strain sec22, hits give low values 0.997 | S. cerevisiae deletion strains, locus YLR320W, strain mms22, hits give low values 0.976 | S. cerevisiae deletion strains, locus YLR342W, strain FKS1, hits give low values 0.981 | S. cerevisiae deletion strains, locus YLR357W, strain rsc2, hits give low values 1.03 | S. cerevisiae deletion strains, locus YLR370C, strain arc18, hits give low values 0.983 | S. cerevisiae deletion strains, locus YLR371W, strain rom2, hits give low values 1.01 | S. cerevisiae deletion strains, locus YLR384C, strain iki3, hits give low values 1 | S. cerevisiae deletion strains, locus YLR418C, strain cdc73, hits give low values 1.03 | S. cerevisiae deletion strains, locus YML016C, strain PPZ1, hits give low values 1 | S. cerevisiae deletion strains, locus YML032C, strain rad52, hits give low values 1.02 | S. cerevisiae deletion strains, locus YML120C, strain ndi1, hits give low values 0.999 | S. cerevisiae deletion strains, locus YML124C, strain tub3, hits give low values 1.01 | S. cerevisiae deletion strains, locus YMR058W, strain fet3, hits give low values 0.994 | S. cerevisiae deletion strains, locus YMR078C, strain ctf18, hits give low values 1.02 | S. cerevisiae deletion strains, locus YMR125W, strain sto1, hits give low values 0.996 | S. cerevisiae deletion strains, locus YMR129W, hits give low values 0.998 | S. cerevisiae deletion strains, locus YMR205C, strain PFK2, hits give low values 0.995 | S. cerevisiae deletion strains, locus YMR223W, strain ubp8, hits give low values 1.01 | S. cerevisiae deletion strains, locus YMR231W, strain pep5, hits give low values 0.955 | S. cerevisiae deletion strains, locus YMR307W, strain GAS1, hits give low values 0.842 | S. cerevisiae deletion strains, locus YNL067W, strain RPL9B, hits give low values 1.01 | S. cerevisiae deletion strains, locus YNL071W, strain lat1, hits give low values 0.993 | S. cerevisiae deletion strains, locus YNL153C, strain GIM3, hits give low values 1.02 | S. cerevisiae deletion strains, locus YNL183C, strain NPR1, hits give low values 0.946 | S. cerevisiae deletion strains, locus YNL209W, strain ssb2, hits give low values 1 | S. cerevisiae deletion strains, locus YNL233W, strain BNI4, hits give low values 0.954 | S. cerevisiae deletion strains, locus YNL248C, strain rpa49, hits give low values 0.992 | S. cerevisiae deletion strains, locus YNL250W, strain rad50, hits give low values 1.01 | S. cerevisiae deletion strains, locus YNL271C, strain bni1, hits give low values 1.01 | S. cerevisiae deletion strains, locus YNL298W, strain CLA4, hits give low values 1.03 | S. cerevisiae deletion strains, locus YNL307C, strain MCK1, hits give low values 1.01 | S. cerevisiae deletion strains, locus YNL322C, strain KRE1 (second series), hits give low values 0.996 | S. cerevisiae deletion strains, locus YNL322C, strain KRE1, hits give low values 0.992 | S. cerevisiae deletion strains, locus YNR049C, strain mso1, hits give low values 0.989 | S. cerevisiae deletion strains, locus YNR052C, strain pop2, hits give low values 1.03 | S. cerevisiae deletion strains, locus YOL012C, strain htz1 1.24 | S. cerevisiae deletion strains, locus YOL147C, strain pex11, hits give low values 1.02 | S. cerevisiae deletion strains, locus YOR001W, strain rrp6, hits give low values 0.994 | S. cerevisiae deletion strains, locus YOR061W, strain CKA2, hits give low values 0.996 | S. cerevisiae deletion strains, locus YOR069W, strain VPS5, hits give low values 1 | S. cerevisiae deletion strains, locus YOR070C, strain gyp1, hits give low values 0.988 | S. cerevisiae deletion strains, locus YOR080W, strain dia2, hits give low values 0.981 | S. cerevisiae deletion strains, locus YOR083W, strain WHI5, hits give low values 1.02 | S. cerevisiae deletion strains, locus YOR106W, strain vam3, hits give low values 1.03 | S. cerevisiae deletion strains, locus YOR136W, strain idh2, hits give low values 1.02 | S. cerevisiae deletion strains, locus YOR144C, strain elg1, hits give low values 1.01 | S. cerevisiae deletion strains, locus YOR184W, strain ser1, hits give low values 0.989 | S. cerevisiae deletion strains, locus YOR231W, strain MKK1, hits give low values 1.01 | S. cerevisiae deletion strains, locus YOR265W, strain rbl2, hits give low values 0.994 | S. cerevisiae deletion strains, locus YOR270C, strain vph1, hits give low values 0.858 | S. cerevisiae deletion strains, locus YOR290C, strain snf2, hits give low values 0.996 | S. cerevisiae deletion strains, locus YOR316C, strain cot1, hits give low values 1.01 | S. cerevisiae deletion strains, locus YPL051W, strain arl3, hits give low values 0.982 | S. cerevisiae deletion strains, locus YPL055C, strain LGE1, hits give low values 1.01 | S. cerevisiae deletion strains, locus YPL078C, strain atp4, hits give low values 1.02 | S. cerevisiae deletion strains, locus YPL106C, strain sse1, hits give low values 1.04 | S. cerevisiae deletion strains, locus YPL240C, strain hsp82, hits give low values 0.99 | S. cerevisiae deletion strains, locus YPL256C, strain CLN2, hits give low values 0.983 | S. cerevisiae deletion strains, locus YPR119W, strain clb2, hits give low values 1.01 | S. cerevisiae deletion strains, locus YPR141C, strain kar3, hits give low values 1.01 | S. cerevisiae deletion strains, locus YPR163C, strain tif3, hits give low values 1.01 | S. cerevisiae deletion strains, locus YPR167C, strain met16, hits give low values 0.998 | S. cerevisiae deletion strains, strain wtn01, hits give low values 1.07 | S. cerevisiae strains, strain wild type, hits give low values 0.976
